# From PubChem BioAssay (EPA / NIEHS)
# Several values for one entry are separate records, joined by “and”; a condition that tells them apart may be missing. Equal values may be shown once. Inconclusive results are not listed. Some structures have more than one record in an assay (separate samples or runs), and their calls can disagree. Activity calls are given as the source filed them. Rule for the calls: active = hit-call score of the fitted dose curve at least 0.9, where 1 is the maximum; inconclusive = response in the unintended direction; inactive = score below 0.9.
# What was measured:
# [1] = molecular target: human Caspase 5 (CASP5), CASP5 (gene 838) (UniProt P51878); test: NVS_ENZ_hCASP5: NovaScreen (NVS) Enzymatic Assay for human Caspase 5 (CASP5) (AID 2283137)
# Sequence of human Caspase 5 (CASP5), CASP5 (gene 838) (P51878 whole entry, looked up): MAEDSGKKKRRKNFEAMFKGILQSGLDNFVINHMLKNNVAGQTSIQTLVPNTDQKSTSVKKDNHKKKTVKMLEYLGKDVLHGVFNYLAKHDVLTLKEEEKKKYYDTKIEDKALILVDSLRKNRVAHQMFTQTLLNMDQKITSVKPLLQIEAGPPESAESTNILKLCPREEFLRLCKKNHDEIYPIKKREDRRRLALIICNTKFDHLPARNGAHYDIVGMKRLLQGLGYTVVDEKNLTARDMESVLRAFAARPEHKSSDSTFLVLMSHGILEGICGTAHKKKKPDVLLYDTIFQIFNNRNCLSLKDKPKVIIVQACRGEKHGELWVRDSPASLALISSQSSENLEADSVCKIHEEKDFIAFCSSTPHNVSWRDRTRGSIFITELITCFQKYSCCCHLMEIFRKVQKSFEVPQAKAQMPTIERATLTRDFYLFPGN
# How it was run: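 Caspase 5 enzyme activity, detected as fluorescence signal loss, is measured in a biochemical format using E. coli-expressed protein. Reading occurs 2 hours post-dosing. Screening runs at 25 uM, with confirmed actives titrated to 50 uM maximum.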
# CDK2 (gene 1017) = CDK2 (gene 1017) (UniProt P24941); test: NVS_ENZ_hCDK2: NovaScreen (NVS) Enzymatic Assay for human Cyclin-Cependent Kinase 2 (CDK2) (AID 2283144)
# How it was run: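 Compounds screened in duplicate at 25 uM, then in singleton concentration-response to a maximum of 50 uM, against recombinant CDK2; kinase activity read 1 hr after dosing by fluorescence with mobility-shift separation of substrate and product.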
# [2] = molecular target: human Caspase 8 (CASP8), CASP8 (gene 841) (UniProt Q14790); test: NVS_ENZ_hCASP8: NovaScreen (NVS) Enzymatic Assay for human Caspase 8 (CASP8) (AID 2283146)
# How it was run: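 The primary screen tested compounds in duplicate at a single 25 uM concentration, with actives followed up in concentration series. Activity of recombinant (E. coli) protease was measured by fluorescence 1 h post-dose, as signal loss against DMSO.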
# [3] = molecular target: human Casein Kinase 2- alpha 2 beta 2 (CK2a2b2), CSNK2A1 (gene 1457) (UniProt P68400); test: NVS_ENZ_hCK2a2b2: NovaScreen (NVS) Enzymatic Assay for human Casein Kinase 2- alpha 2 beta 2 (CK2a2b2) (AID 2283147)
# Sequence of human Casein Kinase 2- alpha 2 beta 2 (CK2a2b2), CSNK2A1 (gene 1457) (P68400 whole entry, looked up): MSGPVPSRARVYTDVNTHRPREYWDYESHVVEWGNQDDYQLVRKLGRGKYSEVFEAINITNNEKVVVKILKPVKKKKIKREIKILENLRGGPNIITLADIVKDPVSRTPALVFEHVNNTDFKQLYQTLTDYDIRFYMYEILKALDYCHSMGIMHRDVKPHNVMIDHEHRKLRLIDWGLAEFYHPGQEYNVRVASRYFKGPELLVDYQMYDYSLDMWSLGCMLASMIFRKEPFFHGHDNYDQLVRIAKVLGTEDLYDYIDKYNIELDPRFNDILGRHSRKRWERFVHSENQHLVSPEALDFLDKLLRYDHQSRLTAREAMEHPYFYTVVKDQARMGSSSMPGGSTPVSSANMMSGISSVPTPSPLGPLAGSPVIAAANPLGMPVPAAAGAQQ
# How it was run: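 Compounds were first screened in duplicate at 25 uM, and those passing the threshold were re-tested in concentration series up to a 50 uM maximum. Kinase activity of recombinant human CK2 α2β2 was measured 1 h after dosing by fluorescent substrate/product mobility-shift separation.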
# [4] = molecular target: human Colony Stimulating Factor 1 Receptor (CSF1R), CSF1R (gene 1436) (UniProt P07333); test: NVS_ENZ_hCSF1R: NovaScreen (NVS) Enzymatic Assay for human Colony Stimulating Factor 1 Receptor (CSF1R) (AID 2283150)
# Sequence of human Colony Stimulating Factor 1 Receptor (CSF1R), CSF1R (gene 1436) (P07333 whole entry, looked up): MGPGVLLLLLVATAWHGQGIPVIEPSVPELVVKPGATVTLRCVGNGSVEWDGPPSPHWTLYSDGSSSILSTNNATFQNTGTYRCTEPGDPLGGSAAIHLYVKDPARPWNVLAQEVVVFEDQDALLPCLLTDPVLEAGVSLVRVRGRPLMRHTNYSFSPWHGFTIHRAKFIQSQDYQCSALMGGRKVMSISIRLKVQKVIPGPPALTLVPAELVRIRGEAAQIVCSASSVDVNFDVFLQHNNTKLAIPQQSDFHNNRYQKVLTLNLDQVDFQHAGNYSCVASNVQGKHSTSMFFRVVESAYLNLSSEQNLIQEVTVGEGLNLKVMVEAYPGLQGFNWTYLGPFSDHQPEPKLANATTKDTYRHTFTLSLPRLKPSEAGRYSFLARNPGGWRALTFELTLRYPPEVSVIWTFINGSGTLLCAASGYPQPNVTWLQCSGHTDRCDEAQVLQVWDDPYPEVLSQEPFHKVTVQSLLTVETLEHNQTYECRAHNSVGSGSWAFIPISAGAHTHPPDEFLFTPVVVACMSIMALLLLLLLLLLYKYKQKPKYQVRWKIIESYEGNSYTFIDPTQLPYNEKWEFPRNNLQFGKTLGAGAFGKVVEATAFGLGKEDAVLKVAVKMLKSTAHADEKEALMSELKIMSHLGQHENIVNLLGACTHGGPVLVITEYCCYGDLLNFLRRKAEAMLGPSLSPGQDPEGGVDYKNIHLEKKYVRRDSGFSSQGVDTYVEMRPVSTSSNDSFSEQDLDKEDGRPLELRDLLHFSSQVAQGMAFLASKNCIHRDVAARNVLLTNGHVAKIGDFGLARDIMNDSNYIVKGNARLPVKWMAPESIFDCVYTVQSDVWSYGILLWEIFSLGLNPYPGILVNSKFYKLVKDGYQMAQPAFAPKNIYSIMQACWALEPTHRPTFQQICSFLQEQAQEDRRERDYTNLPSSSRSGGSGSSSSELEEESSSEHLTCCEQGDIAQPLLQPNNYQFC
# How it was run: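 Compounds screened in duplicate at 25 uM, then concentration-response (top 50 uM) for those passing threshold such as 30% inhibition; recombinant CSF1R activity measured 1 h post-dosing via fluorescent substrate/product mobility-shift separation, loss of signal versus DMSO.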
# [5] = molecular target: Glycogen synthase kinase-3 beta (Homo sapiens) (UniProt P49841); test: NVS_ENZ_hGSK3b: NovaScreen (NVS) Enzymatic Assay for human Glycogen Synthase Kinase-3 beta (GSK3b) (AID 2283165)
# Sequence of Glycogen synthase kinase-3 beta (Homo sapiens) (P49841 whole entry, looked up): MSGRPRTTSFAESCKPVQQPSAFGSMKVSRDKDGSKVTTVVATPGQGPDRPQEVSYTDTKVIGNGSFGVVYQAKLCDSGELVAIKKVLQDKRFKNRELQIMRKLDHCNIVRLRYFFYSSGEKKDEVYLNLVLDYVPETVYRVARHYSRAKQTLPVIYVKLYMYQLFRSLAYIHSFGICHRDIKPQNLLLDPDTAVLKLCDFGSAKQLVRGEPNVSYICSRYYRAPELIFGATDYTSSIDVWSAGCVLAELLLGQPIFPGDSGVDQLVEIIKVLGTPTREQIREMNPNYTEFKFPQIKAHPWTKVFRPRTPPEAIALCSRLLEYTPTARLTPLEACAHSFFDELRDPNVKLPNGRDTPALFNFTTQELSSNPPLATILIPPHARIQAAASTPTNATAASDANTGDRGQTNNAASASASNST
# How it was run: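 Recombinant enzyme with specific fluorescent substrate, 1 h, product separated by electrophoretic mobility shift. Primary duplicate screen at 25 uM; actives (e.g. 30% inhibition) followed in singleton concentration-response to 50 uM. Signal loss fitted versus DMSO.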
# [6] = molecular target: human Elastase, ELANE (gene 1991) (UniProt P08246); test: NVS_ENZ_hElastase: NovaScreen (NVS) Enzymatic Assay for human Elastase (AID 2283153)
# Sequence of human Elastase, ELANE (gene 1991) (P08246 whole entry, looked up): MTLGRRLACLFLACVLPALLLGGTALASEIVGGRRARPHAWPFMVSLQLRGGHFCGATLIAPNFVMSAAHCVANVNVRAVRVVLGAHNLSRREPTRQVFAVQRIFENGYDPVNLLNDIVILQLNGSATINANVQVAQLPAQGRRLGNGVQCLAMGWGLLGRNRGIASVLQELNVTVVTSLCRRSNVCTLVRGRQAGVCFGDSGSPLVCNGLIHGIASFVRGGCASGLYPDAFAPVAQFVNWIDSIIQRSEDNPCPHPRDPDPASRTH
# How it was run: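 Concentration-response to 50 uM max, run singly for chemicals passing a threshold (e.g., 30% inhibition) in a duplicate 25 uM single-point screen. Neutrophil-derived human elastase, absorbance read-out of enzyme activity at 1.5 h; DMSO baseline.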
# [7] = molecular target: human Dual Specificity Protein Phosphatase 3 (DUSP3), DUSP3 (gene 1845) (UniProt P51452); test: NVS_ENZ_hDUSP3: NovaScreen (NVS) Enzymatic Assay for human Dual Specificity Protein Phosphatase 3 (DUSP3) (AID 2283152);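 note: phosphatase activity of recombinant human DUSP3 on a fluorogenic substrate without cells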
# Sequence of human Dual Specificity Protein Phosphatase 3 (DUSP3), DUSP3 (gene 1845) (P51452 whole entry, looked up): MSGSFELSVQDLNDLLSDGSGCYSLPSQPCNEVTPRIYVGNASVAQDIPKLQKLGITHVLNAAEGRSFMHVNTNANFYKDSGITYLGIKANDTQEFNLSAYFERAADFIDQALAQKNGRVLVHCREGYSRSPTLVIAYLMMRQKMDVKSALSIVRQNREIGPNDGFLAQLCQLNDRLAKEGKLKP
# How it was run: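 Cell-free fluorescence-intensity enzyme activity assay with recombinant protein and substrate; loss of signal fitted relative to DMSO baseline. Primary screen in duplicate at 25 uM, actives then run in concentration series; measured 0 h after dosing.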
# [8] = molecular target: human Ephrin type-B Receptor 1 (EphB1), EPHB1 (gene 2047) (UniProt P54762); test: NVS_ENZ_hEphB1: NovaScreen (NVS) Enzymatic Assay for human Ephrin type-B Receptor 1 (EphB1) (AID 2283154)
# How it was run: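 Recombinant EphB1 activity read by fluorescence after mobility-shift separation of product from substrate, 1 h post-dosing. Compounds screened in duplicate at 25 uM; inhibition scored as signal loss relative to DMSO.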
# [9] = molecular target: human Esterase Plasma (ES), BCHE (gene 590) (UniProt P06276); test: NVS_ENZ_hES: NovaScreen (NVS) Enzymatic Assay for human Esterase Plasma (ES) (AID 2283157)
# How it was run: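 Primary single-concentration screen at 25 uM in duplicate, then concentration-response to a 50 uM top dose. Human plasma esterase activity detected colorimetrically after 0.25 h incubation, with DMSO as baseline.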
# [10] = molecular target: human AKT serine/threonine Kinase 1 (AKT1), AKT1 (gene 207) (UniProt P31749); test: NVS_ENZ_hAKT1: NovaScreen (NVS) Enzymatic Assay for human AKT serine/threonine Kinase 1 (AKT1) (AID 2283138)
# Sequence of human AKT serine/threonine Kinase 1 (AKT1), AKT1 (gene 207) (P31749 whole entry, looked up): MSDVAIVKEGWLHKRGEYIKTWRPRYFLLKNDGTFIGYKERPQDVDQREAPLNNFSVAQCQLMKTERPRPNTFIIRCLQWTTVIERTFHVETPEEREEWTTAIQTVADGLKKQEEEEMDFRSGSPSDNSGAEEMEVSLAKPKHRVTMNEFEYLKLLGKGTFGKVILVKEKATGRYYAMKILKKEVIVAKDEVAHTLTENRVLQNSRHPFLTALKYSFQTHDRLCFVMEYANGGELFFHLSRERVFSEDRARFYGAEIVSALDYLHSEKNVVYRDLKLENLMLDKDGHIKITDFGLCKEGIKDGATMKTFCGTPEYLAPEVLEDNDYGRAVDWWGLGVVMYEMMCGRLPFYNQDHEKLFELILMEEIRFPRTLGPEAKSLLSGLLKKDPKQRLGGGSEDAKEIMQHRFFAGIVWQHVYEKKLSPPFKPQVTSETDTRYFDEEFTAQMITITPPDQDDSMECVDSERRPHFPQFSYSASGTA
# How it was run: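 A biochemical assay with recombinant enzyme and specific substrate, read by fluorescence intensity with mobility-shift separation 1 hour after dosing. Actives from 25 uM duplicate screening were titrated up to 50 uM against DMSO baseline.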
# Caspase-3 (Homo sapiens) = Caspase-3 (Homo sapiens) (UniProt P42574); test: NVS_ENZ_hCASP3: NovaScreen (NVS) Enzymatic Assay for human Caspase 3 (CASP3) (AID 2283139)
# How it was run: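 Single-concentration screening at 25 uM in duplicate, with concentration-response follow-up to a 50 uM maximum for chemicals passing the threshold. Caspase-3 (human, E. coli-expressed) activity was read as substrate fluorescence after 1 h, with loss of signal relative to DMSO.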
# [11] = molecular target: human AKT serine/threonine Kinase 2 (AKT2), AKT2 (gene 208) (UniProt P31751); test: NVS_ENZ_hAKT2: NovaScreen (NVS) Enzymatic Assay for human AKT serine/threonine Kinase 2 (AKT2) (AID 2283141)
# Sequence of human AKT serine/threonine Kinase 2 (AKT2), AKT2 (gene 208) (P31751 whole entry, looked up): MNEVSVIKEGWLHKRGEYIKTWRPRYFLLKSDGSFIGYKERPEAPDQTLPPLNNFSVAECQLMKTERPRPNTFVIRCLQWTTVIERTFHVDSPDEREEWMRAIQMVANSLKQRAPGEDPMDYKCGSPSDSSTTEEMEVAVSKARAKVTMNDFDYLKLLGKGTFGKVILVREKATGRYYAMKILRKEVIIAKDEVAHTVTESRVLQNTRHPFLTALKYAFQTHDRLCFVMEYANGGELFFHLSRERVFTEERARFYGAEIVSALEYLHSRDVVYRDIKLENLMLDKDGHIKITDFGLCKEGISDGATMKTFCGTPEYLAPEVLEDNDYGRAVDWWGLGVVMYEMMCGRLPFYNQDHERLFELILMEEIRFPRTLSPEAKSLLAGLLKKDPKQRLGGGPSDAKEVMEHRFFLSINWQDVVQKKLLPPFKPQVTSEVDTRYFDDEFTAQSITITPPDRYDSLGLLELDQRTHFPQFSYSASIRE
# How it was run: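 Cell-free fluorescence/electrophoretic mobility shift readout of recombinant human AKT2 activity, 1 h after chemical dosing. Duplicate primary screen at 25 uM, then singleton concentration-response up to 50 uM; loss of signal versus DMSO baseline.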
# [12] = molecular target: human Caspase 4 (CASP4), CASP4 (gene 837) (UniProt P49662); test: NVS_ENZ_hCASP4: NovaScreen (NVS) Enzymatic Assay for human Caspase 4 (CASP4) (AID 2283143)
# Sequence of human Caspase 4 (CASP4), CASP4 (gene 837) (P49662 whole entry, looked up): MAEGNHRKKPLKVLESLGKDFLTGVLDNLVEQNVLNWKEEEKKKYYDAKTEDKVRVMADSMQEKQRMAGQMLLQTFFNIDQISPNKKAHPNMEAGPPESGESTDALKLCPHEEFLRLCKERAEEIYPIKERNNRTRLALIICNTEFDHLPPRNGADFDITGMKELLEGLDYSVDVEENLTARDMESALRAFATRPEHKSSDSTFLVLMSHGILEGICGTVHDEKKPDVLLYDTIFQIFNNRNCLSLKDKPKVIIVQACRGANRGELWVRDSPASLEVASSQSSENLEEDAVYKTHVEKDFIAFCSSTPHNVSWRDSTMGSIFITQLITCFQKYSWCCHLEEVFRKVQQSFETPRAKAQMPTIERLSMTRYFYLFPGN
# How it was run: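 Compounds were first tested in duplicate at 25 uM, and hits were titrated singly to a 50 uM maximum. Recombinant protease from E. coli was read by fluorescence 2 h post-dose, and activity loss was fitted against the DMSO baseline.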
# [13] = molecular target: human Casein Kinase 1-delta (CK1D), CSNK1D (gene 1453) (UniProt P48730); test: NVS_ENZ_hCK1D: NovaScreen (NVS) Enzymatic Assay for human Casein Kinase 1-delta (CK1D) (AID 2283148)
# How it was run: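 Recombinant human CK1-delta, cell-free; fluorescent substrate with electrophoretic mobility-shift separation of product, read 1 h after dosing. Single 25 uM duplicate screen, then concentration-response up to 50 uM; loss of signal vs DMSO.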
# [14] = molecular target: human Ephrin type-A Receptor 1 (EphA1), EPHA1 (gene 2041) (UniProt P21709); test: NVS_ENZ_hEphA1: NovaScreen (NVS) Enzymatic Assay for human Ephrin type-A Receptor 1 (EphA1) (AID 2283158);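 note: activity is signal loss versus DMSO meaning EphA1 kinase inhibition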
# Sequence of human Ephrin type-A Receptor 1 (EphA1), EPHA1 (gene 2041) (P21709 whole entry, looked up): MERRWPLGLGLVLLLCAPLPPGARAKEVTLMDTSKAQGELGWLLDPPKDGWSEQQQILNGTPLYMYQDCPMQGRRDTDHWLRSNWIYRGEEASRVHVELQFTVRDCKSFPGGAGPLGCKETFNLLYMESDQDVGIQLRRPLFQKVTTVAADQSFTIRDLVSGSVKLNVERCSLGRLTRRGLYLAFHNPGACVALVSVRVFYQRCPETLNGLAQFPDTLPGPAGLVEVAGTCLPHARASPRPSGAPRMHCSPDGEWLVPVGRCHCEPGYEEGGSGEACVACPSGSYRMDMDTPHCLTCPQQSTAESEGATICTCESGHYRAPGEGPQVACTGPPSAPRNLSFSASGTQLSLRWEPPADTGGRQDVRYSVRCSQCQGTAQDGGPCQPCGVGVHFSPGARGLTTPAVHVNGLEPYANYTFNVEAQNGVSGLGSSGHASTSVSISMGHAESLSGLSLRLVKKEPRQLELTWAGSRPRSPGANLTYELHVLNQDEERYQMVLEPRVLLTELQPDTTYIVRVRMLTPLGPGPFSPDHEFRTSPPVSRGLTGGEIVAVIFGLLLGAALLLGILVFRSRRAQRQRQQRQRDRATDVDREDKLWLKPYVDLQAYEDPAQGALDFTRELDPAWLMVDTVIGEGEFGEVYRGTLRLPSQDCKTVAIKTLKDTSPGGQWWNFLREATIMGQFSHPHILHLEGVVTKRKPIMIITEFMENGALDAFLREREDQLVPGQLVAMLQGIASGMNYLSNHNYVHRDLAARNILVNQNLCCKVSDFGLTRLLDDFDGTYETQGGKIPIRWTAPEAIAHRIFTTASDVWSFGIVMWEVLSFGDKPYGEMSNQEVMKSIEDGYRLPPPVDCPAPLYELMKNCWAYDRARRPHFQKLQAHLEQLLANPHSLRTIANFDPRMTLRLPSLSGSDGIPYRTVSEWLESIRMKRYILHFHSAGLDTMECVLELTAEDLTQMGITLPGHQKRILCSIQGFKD
# How it was run: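 Cell-free kinase activity with recombinant protein, 1 hour after dosing; product separated by electrophoretic mobility shift, fluorescence read. Primary screen at 25 uM in duplicate; hits run as concentration-response up to 50 uM, relative to DMSO.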
# [15] = molecular target: Histone deacetylase 3 (Homo sapiens) (UniProt O15379); test: NVS_ENZ_hHDAC3: NovaScreen (NVS) Enzymatic Assay for human Histone Deacetylase 3 (HDAC3) (AID 2283163)
# How it was run: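 Cell-free enzyme format: loss of fluorescent product after mobility-shift separation, 1 h incubation, recombinant human HDAC3. Single 25 uM duplicate screen first, then concentration series to a 50 uM top for hits; DMSO as baseline.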
# [16] = molecular target: human Janus Kinase 2 (Jak2), JAK2 (gene 3717) (UniProt O60674); test: NVS_ENZ_hJak2: NovaScreen (NVS) Enzymatic Assay for human Janus Kinase 2 (Jak2) (AID 2283169)
# How it was run: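 Single-point duplicate screen at 25 uM, with hits run in concentration series to a 50 uM top dose. Substrate-product separation by mobility shift with fluorescence detection, 1 h post-dosing; DMSO baseline.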
# [17] = molecular target: human Insulin Receptor (InsR), INSR (gene 3643) (UniProt P06213); test: NVS_ENZ_hInsR: NovaScreen (NVS) Enzymatic Assay for human Insulin Receptor (InsR) (AID 2283168)
# How it was run: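 Cell-free enzyme assay read 1 h post-dose by fluorescence after substrate/product mobility-shift separation. Duplicate 25 uM primary screen, then singleton concentration-response up to 50 uM for compounds passing threshold; loss of signal vs DMSO.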
smiles,measurement,setting,value
O=C(O)C1(C(=O)Nc2ccc(Cl)cc2Cl)CC1,AC50,[1],3.02 µM (active)
same,AC50,CDK2 (gene 1017),7.29 µM (active)
same,AC50,[2],7.55 µM (active)
same,AC50,[3],12.7 µM (active)
same,outcome,[4],inactive
same,outcome,[5],inactive
CCCCCOC(=O)COc1cc(N2C(=O)C3=C(CCCC3)C2=O)c(F)cc1Cl,outcome,[6],inactive
COC(=O)CSc1cc(N=c2sc(=O)n3n2CCCC3)c(F)cc1Cl,outcome,[7],inactive
same,outcome,[8],inactive
same,outcome,[9],inactive
C#CCOC(=O)[C@@H](C)Oc1ccc(Oc2ncc(Cl)cc2F)cc1,outcome,[7],inactive
same,outcome,[6],inactive
S=C(S)NCCNC(=S)S.[Mn+2].[S-]C([S-])=NCCN=C([S-])[S-].[Zn+2],AC50,[10],683 nM (active) and 1.49 µM (active)
same,outcome,Caspase-3 (Homo sapiens),inactive
same,AC50,[11],1.64 µM (active) and 1.94 µM (active)
same,AC50,[12],0.179 µM (active)
same,outcome,[12],inactive
same,AC50,CDK2 (gene 1017),0.879 µM (active)
same,outcome,[2],inactive
same,AC50,[3],5.4 µM (active)
same,AC50,[13],18.2 µM (active) and 33.6 µM (active)
same,AC50,[4],963 nM (active) and 315 nM (active) and 12.9 µM (active)
same,AC50,[14],43.5 µM (active)
same,outcome,[14],inactive
same,AC50,[15],10 µM (active) and 445 nM (active)
same,AC50,[5],1.08 µM (active) and 3.32 µM (active) and 678 nM (active)
same,AC50,[16],7.51 µM (active) and 40.2 µM (active)
same,outcome,[16],inactive
CCCCC(CC)COC(=O)c1ccccc1C(=O)O (configuration not stated),outcome,[13],inactive
C[C@]12CC[C@@H]3c4ccc(O)cc4C[C@@H](CCCCCCCCCS(=O)CCCC(F)(F)C(F)(F)F)[C@H]3[C@@H]1CC[C@@H]2O (some centres not stated),outcome,[2],inactive
same,outcome,[7],inactive
same,outcome,[14],inactive
O=C(c1ccccc1)C1CCCCC1,outcome,[14],inactive
OB(O)O,outcome,[11],inactive
N#CSCSc1nc2ccccc2s1,AC50,[3],14.4 µM (active)
same,outcome,[8],inactive
same,outcome,[14],inactive
same,AC50,[15],20 µM (active)
c1ccc(Nc2ccccc2)cc1,outcome,[16],inactive
N[C@@H](Cc1cc(I)c(Oc2ccc(O)c(I)c2)c(I)c1)C(=O)O,AC50,[1],8.73 µM (active)
same,outcome,CDK2 (gene 1017),inactive
same,AC50,[7],6.35 µM (active)
same,outcome,[6],inactive
same,outcome,[14],inactive
same,AC50,[16],5.49 µM (active)
CCCN(CCC)c1c([N+](=O)[O-])cc(C(F)(F)F)c(N)c1[N+](=O)[O-],outcome,[2],inactive
same,outcome,[8],inactive
CN(C)C(=O)Nc1ccc(Cl)c(Cl)c1,outcome,[10],inactive
same,outcome,[17],inactive
O=C(Nc1ccc([N+](=O)[O-])cc1Cl)c1cc(Cl)ccc1O,outcome,[10],inactive
same,outcome,Caspase-3 (Homo sapiens),inactive
same,outcome,[11],inactive
same,outcome,[13],inactive
COC(=O)c1c(Cl)nn(C)c1S(=O)(=O)NC(=O)Nc1nc(OC)cc(OC)n1,AC50,[13],21.1 µM (active)
CCC(O)=C1C(=O)CC(C(=O)O)CC1=O (configuration not stated),outcome,[1],inactive
same,outcome,[11],inactive
same,outcome,[12],inactive
